Measurements reported in PubChem BioAssay.

Experiments:
[1] = biological target: Tumor necrosis factor receptor superfamily member 10B (Homo sapiens) (UniProt O14763); test: caspase-8 TRAIL sensitization, hit retest, confirmation, cell-based, NB7+caspase-8, with/without TRAIL, luminescence panel (AID 651596); conditions: NB7 neuroblastoma + caspase-8, TRAIL sensitization, luminescence viability, with TRAIL, mean of runs, at 10 µM, stronger effect = higher value
[2] = as above; conditions: NB7 neuroblastoma + caspase-8, without TRAIL, luminescence viability, without TRAIL, mean of runs, at 10 µM

Tumor necrosis factor receptor superfamily member 10B (Homo sapiens), sequence (O14763 whole entry, looked up): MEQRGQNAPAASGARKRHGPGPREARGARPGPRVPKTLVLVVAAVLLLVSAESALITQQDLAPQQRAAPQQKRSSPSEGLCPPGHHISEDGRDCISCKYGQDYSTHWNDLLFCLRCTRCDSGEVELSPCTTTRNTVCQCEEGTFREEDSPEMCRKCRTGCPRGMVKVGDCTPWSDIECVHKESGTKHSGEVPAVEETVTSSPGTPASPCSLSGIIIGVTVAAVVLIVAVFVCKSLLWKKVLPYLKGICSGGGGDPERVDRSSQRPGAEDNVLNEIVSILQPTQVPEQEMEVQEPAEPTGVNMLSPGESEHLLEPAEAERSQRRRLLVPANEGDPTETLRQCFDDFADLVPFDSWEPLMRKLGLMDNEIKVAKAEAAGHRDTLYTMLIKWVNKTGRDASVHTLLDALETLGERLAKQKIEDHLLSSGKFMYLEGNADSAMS

Row | SMILES | activity [1] | activity [2]
1 | CC(C)(C)Nc1ncnc2c1cnn2-c1ccccc1 | 73.8% | 69.5%
2 | COc1ccc(/C=N\n2nnc3ccccc32)cc1 | 53.3% | 42.7%
3 | O=C(Oc1c(CN2CCOCC2)cc(Cl)c2cccnc12)c1ccc(F)cc1 | 53.5% | 56.1%
4 | COc1cccc(Cn2c(NCc3cccnc3)nc3c2c(=O)n(C)c(=O)n3C)c1 | 79.5% | 84.7%
5 | CCN(CC)CCn1c2c(c(SCC(=O)Nc3nc4ccc(C)cc4s3)nc1=O)CCC2 | 28% | 21.6%
6 | Cc1scc(C(=O)N/N=C/c2ccsc2)c1C | 58.1% | 63.5%
7 | Cc1ccc(C2CC(c3cccs3)=NN2C(=O)CCl)cc1 (centres undefined) | 98.8% | 98%
